Here are results for 17 compounds from PubChem BioAssay (EPA / NIEHS).

The structures appear in SMILES notation. Where “and” joins values, the source holds several entries; their conditions need not be identical. Equal entries are not always repeated. The source holds several records for some structures; these can differ, active in one and inactive in another. Calls of active or inactive are those of the source. How the source made its calls: active means hit-call score of the fitted dose curve at least 0.9, where 1 is the maximum; inactive means score below 0.9.

The first assay can be described thus: CCTE_Shafer_MEA_acute_interburst_interval_mean: CCTE's Neural Acute Assay for Mean Interburst Interval, Shafer Lab (AID 2284016).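 Further: percent change of mean interburst interval versus each well's own pre-dose baseline; curves fitted for decrease in interburst interval relative to DMSO.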 The method in brief:
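Rat primary cortical neurons on 48-well MEAs at DIV 13 or 15 were exposed acutely to 0.03-40 uM. Spikes detected at 8x rms noise, 37 C. Mean interburst interval from 40 min recordings expressed as percent change from 40 min pre-treatment baseline.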
As to `CCc1cccc(C)c1N(C(=O)CCl)C(C)COC` (centres undefined), the compound was classed as inactive.

As to `CC(C)=CC1C(C(=O)OCN2C(=O)C3=C(CCCC3)C2=O)C1(C)C` (centres undefined), the compound was called inactive.

Turning to `CCc1cnc(C2=NC(C)(C(C)C)C(=O)N2)c(C(=O)O)c1` (centres undefined), the compound was called inactive.

For the compound `Nc1c(Cl)cc([N+](=O)[O-])cc1Cl`, the AC50 (as a rule, the concentration giving half of the maximal activity seen) was 30.2 µM (active).

Regarding `COP(=O)(OC)C(O)C(Cl)(Cl)Cl` (centres undefined), the compound was called inactive.

Turning to `CCCOCC(=Nc1ccc(Cl)cc1C(F)(F)F)n1ccnc1`, the compound was classed as inactive.

On to `CC[C@H](C)[C@H]1O[C@]2(C=C[C@@H]1C)C[C@@H]1C[C@@H](C/C=C(\C)[C@@H](O[C@H]3C[C@H](OC)[C@@H](O[C@H]4C[C@H](OC)[C@@H](NC)[C@H](C)O4)[C@H](C)O3)[C@@H](C)/C=C/C=C3\CO[C@@H]4[C@H](O)C(C)=C[C@@H](C(=O)O1)[C@]34O)O2`, for which the AC50 was 26.1 nM (active) and 2.28 µM (active).

In the case of `CC1=NNC(=O)N(/N=C/c2cccnc2)C1`, the compound was called inactive.

Consider `CC(=NC#N)N(C)Cc1ccc(Cl)nc1`, for which the outcome was inactive.

As to `CCOP(=S)(OCC)Oc1ccc2c(C)c(Cl)c(=O)oc2c1`, the AC50 is 4.19 µM (active).

Take `C[N+]1(C)CCCCC1`: the result was inactive.

On to `COP(=O)(NC(C)=O)SC` (centres undefined), for which the AC50 was 0.0544 µM (active) and the result was inactive.

In the case of `CN(C)[C@@H]1C(=O)C(C(N)=O)=C(O)[C@@]2(O)C(=O)C3=C(O)c4c(O)cccc4[C@@](C)(O)[C@H]3[C@H](O)[C@@H]12`, the call was inactive.

`C[Si](Cn1cncn1)(c1ccc(F)cc1)c1ccc(F)cc1`: the call was inactive.

For the compound `C=C(C)[C@H]1Cc2c(ccc3c2O[C@@H]2COc4cc(OC)c(OC)cc4[C@@H]2C3=O)O1`, the compound was called inactive.

As to `FC(F)C(F)(F)OCC(Cn1cncn1)c1ccc(Cl)cc1Cl` (centres undefined), the outcome was inactive.

Regarding `O=[N+]([O-])c1cc(C(F)(F)F)c(Cl)c([N+](=O)[O-])c1Nc1ncc(C(F)(F)F)cc1Cl`, the concentration at half-maximal activity (AC50) is 1.14 µM (active).

The nature of a further assay: CCTE_Shafer_MEA_acute_burst_percentage_mean: CCTE's Neural Acute Assay for Percentage of Spikes in a Burst, Shafer Lab (AID 2284017).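 On AC50: curve fitted for loss of signal so potency reflects decreased burst percentage.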 The method in brief: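 Primary rat cortical neurons on 48-well MEA plates, treated on DIV 13 or 15 at 0.03-40 uM. Spikes detected at 8x rms noise at 37C; percent change from 40-min baseline to 40-min post-dose recording, fitted versus DMSO.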
For the compound `CCc1cccc(C)c1N(C(=O)CCl)C(C)COC` (centres undefined), the half-maximal activity concentration (AC50) was 10.9 µM (active).

As for `CC(C)=CC1C(C(=O)OCN2C(=O)C3=C(CCCC3)C2=O)C1(C)C` (centres undefined), the AC50 is 20 µM (active).

Regarding `CCc1cnc(C2=NC(C)(C(C)C)C(=O)N2)c(C(=O)O)c1` (centres undefined), the outcome was inactive.

`Nc1c(Cl)cc([N+](=O)[O-])cc1Cl`: the concentration at half-maximal activity (AC50) was 20 µM (active).

Take `COP(=O)(OC)C(O)C(Cl)(Cl)Cl` (centres undefined): the compound was called inactive.

Turning to `CCCOCC(=Nc1ccc(Cl)cc1C(F)(F)F)n1ccnc1`, the half-maximal activity concentration (AC50) was 2.71 µM (active).

As for `CC[C@H](C)[C@H]1O[C@]2(C=C[C@@H]1C)C[C@@H]1C[C@@H](C/C=C(\C)[C@@H](O[C@H]3C[C@H](OC)[C@@H](O[C@H]4C[C@H](OC)[C@@H](NC)[C@H](C)O4)[C@H](C)O3)[C@@H](C)/C=C/C=C3\CO[C@@H]4[C@H](O)C(C)=C[C@@H](C(=O)O1)[C@]34O)O2`, the AC50 is 26.6 nM (active) and 37.8 nM (active).

As to `CC1=NNC(=O)N(/N=C/c2cccnc2)C1`, the result was inactive.

Regarding `CC(=NC#N)N(C)Cc1ccc(Cl)nc1`, the compound was classed as inactive.

Regarding `CCOP(=S)(OCC)Oc1ccc2c(C)c(Cl)c(=O)oc2c1`, the half-maximal activity concentration (AC50) was 3.9 µM (active).

In the case of `C[N+]1(C)CCCCC1`, the call was inactive.

As for `COP(=O)(NC(C)=O)SC` (centres undefined), the AC50 was 0.792 µM (active) and the compound was called inactive.

Consider `CN(C)[C@@H]1C(=O)C(C(N)=O)=C(O)[C@@]2(O)C(=O)C3=C(O)c4c(O)cccc4[C@@](C)(O)[C@H]3[C@H](O)[C@@H]12`, for which the result was inactive.

As for `C[Si](Cn1cncn1)(c1ccc(F)cc1)c1ccc(F)cc1`, the AC50 is 15.4 µM (active).

On to `C=C(C)[C@H]1Cc2c(ccc3c2O[C@@H]2COc4cc(OC)c(OC)cc4[C@@H]2C3=O)O1`, for which the compound was called inactive.

For the compound `FC(F)C(F)(F)OCC(Cn1cncn1)c1ccc(Cl)cc1Cl` (centres undefined), the call was inactive.

Take `O=[N+]([O-])c1cc(C(F)(F)F)c(Cl)c([N+](=O)[O-])c1Nc1ncc(C(F)(F)F)cc1Cl`: the AC50 is 0.678 µM (active).

The next assay can be described thus: CCTE_Shafer_MEA_acute_burst_percentage_std: CCTE's Neural Acute Assay for Standard Deviation of Burst Percentage, Shafer Lab (AID 2284018).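 Further: fitted in the negative direction so actives lower burst percentage SD.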 The gist of the method: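 Primary rat cortical neurons on 16-electrode MEA wells were recorded 40 min at baseline (DIV 13 or 15), then 40 min after compound (0.03-40 uM), at 37 C. Well value is SD across electrodes of spikes-in-bursts/total spikes; endpoint is percent change, DMSO-referenced.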
For the compound `CCc1cccc(C)c1N(C(=O)CCl)C(C)COC` (centres undefined), the call was inactive.

In the case of `CC(C)=CC1C(C(=O)OCN2C(=O)C3=C(CCCC3)C2=O)C1(C)C` (centres undefined), the AC50 was 26.1 µM (active).

`CCc1cnc(C2=NC(C)(C(C)C)C(=O)N2)c(C(=O)O)c1` (centres undefined): the outcome was inactive.

`Nc1c(Cl)cc([N+](=O)[O-])cc1Cl`: the concentration at half-maximal activity (AC50) is 26.9 µM (active).

For `COP(=O)(OC)C(O)C(Cl)(Cl)Cl` (centres undefined), the outcome was inactive.

Turning to `CCCOCC(=Nc1ccc(Cl)cc1C(F)(F)F)n1ccnc1`, the outcome was inactive.

Regarding `CC[C@H](C)[C@H]1O[C@]2(C=C[C@@H]1C)C[C@@H]1C[C@@H](C/C=C(\C)[C@@H](O[C@H]3C[C@H](OC)[C@@H](O[C@H]4C[C@H](OC)[C@@H](NC)[C@H](C)O4)[C@H](C)O3)[C@@H](C)/C=C/C=C3\CO[C@@H]4[C@H](O)C(C)=C[C@@H](C(=O)O1)[C@]34O)O2`, the concentration at half-maximal activity (AC50) was 48.5 nM (active) and 2.98 µM (active).

For `CC1=NNC(=O)N(/N=C/c2cccnc2)C1`, the outcome was inactive.

`CC(=NC#N)N(C)Cc1ccc(Cl)nc1`: the compound was called inactive.

With `CCOP(=S)(OCC)Oc1ccc2c(C)c(Cl)c(=O)oc2c1`, the compound was classed as inactive.

`C[N+]1(C)CCCCC1`: the compound was classed as inactive.

On to `COP(=O)(NC(C)=O)SC` (centres undefined), for which the AC50 was 4.26 µM (active) and the compound was classed as inactive.

Regarding `CN(C)[C@@H]1C(=O)C(C(N)=O)=C(O)[C@@]2(O)C(=O)C3=C(O)c4c(O)cccc4[C@@](C)(O)[C@H]3[C@H](O)[C@@H]12`, the compound was called inactive.

On to `C[Si](Cn1cncn1)(c1ccc(F)cc1)c1ccc(F)cc1`, for which the concentration at half-maximal activity (AC50) was 4.31 µM (active).

In the case of `C=C(C)[C@H]1Cc2c(ccc3c2O[C@@H]2COc4cc(OC)c(OC)cc4[C@@H]2C3=O)O1`, the AC50 is 30.3 µM (active).

Turning to `FC(F)C(F)(F)OCC(Cn1cncn1)c1ccc(Cl)cc1Cl` (centres undefined), the outcome was inactive.

Take `O=[N+]([O-])c1cc(C(F)(F)F)c(Cl)c([N+](=O)[O-])c1Nc1ncc(C(F)(F)F)cc1Cl`: the compound was called inactive.
